{
  "source": "PubChem BioAssay AID862",
  "about": "(The Scripps Research Institute Molecular Screening Center, 2007)",
  "note": "About 1,700 (0.89%) of roughly 190,000 compounds were called active. This is one part of a sample in which actives are shown more often than they occur. Unmarked numbers belong to inactive results.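 Rule for the calls: active = inhibition above the mean inhibition across all screened compounds plus 3 SD (cut at about 44% in these data); inactive = the rest.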",
  "data": [
    {"test": "blockers of STAT3 transcriptional signaling – U3A cells, luciferase, luminescence, MLSCN library, primary screen (AID 862);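 note: 0% = DMSO only wells and 100% = 100 µM nifuroxazide control wells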", "conditions": "IL-6 STAT3-luciferase reporter, at 5.5 µM, hits give high values, host cell line lacks STAT1", "values": [
      {"smiles": "Cc1cccc(C(=O)OC(C)CN2CCN(C)CC2)c1", "note": "(stereo not given)", "inhibition": "6.7%"},
      {"smiles": "COc1ccc(/C=C/C(=O)OCC(=O)NCc2cccs2)cc1OC", "inhibition": "-9.7%"},
      {"smiles": "O=C(Nc1ccccc1F)c1ccc(Cn2cc(Br)cn2)cc1", "inhibition": "14.9%"},
      {"smiles": "COc1cccc(C(=O)Nc2cccnc2)c1OC", "inhibition": "2.9%"},
      {"smiles": "CC(C)(C)C1CCC(OC(=O)CCC(=O)Nc2ccccc2)CC1", "note": "(stereo not given)", "inhibition": "5.2%"},
      {"smiles": "c1ccc(-c2cc(N3CCCCC3)c3ccccc3n2)cc1", "inhibition": "9.3%"},
      {"smiles": "Cc1ccc(-n2cc3ccc([N+](=O)[O-])cc3n2)cc1", "inhibition": "38.8%"},
      {"smiles": "O=C(Nc1ccccc1)c1ccc2c(c1)OCO2", "inhibition": "18.6%"},
      {"smiles": "COc1c(Cl)cc(C(=O)Nc2ccc(Cl)cn2)cc1Cl", "inhibition": "-37.3%"},
      {"smiles": "O=C(Nc1ccc(CSc2ccccc2)cc1)c1ccc(CN2CCOCC2)cc1", "inhibition": "72.7% (active)"},
      {"smiles": "COc1ccc(N=Cc2c(O)[nH]c3ccccc23)cc1OC", "inhibition": "40.4%"},
      {"smiles": "CCC(=O)c1ccc(OCC(O)Cn2nc(C)c(C(C)=O)c2C)cc1", "note": "(stereo not given)", "inhibition": "22.7%"},
      {"smiles": "Cc1noc(C)c1COc1cccc(C(=O)Nc2cccnc2)c1", "inhibition": "14.6%"},
      {"smiles": "Cc1cccc(NC(=S)NC23CN4CN(CN(C4)C2)C3)c1", "inhibition": "4.5%"},
      {"smiles": "Cc1ccc(CNC(=O)c2cccnc2Cl)cc1", "inhibition": "3.5%"},
      {"smiles": "Cc1ccc(-c2csc(NC(=O)c3cccs3)n2)cc1", "inhibition": "12.6%"},
      {"smiles": "CN1c2ccccc2-c2nc3ccccc3n2C1c1ccco1", "note": "(stereo not given)", "inhibition": "14%"},
      {"smiles": "COc1cc(/C=N/NC(=O)c2ccccc2)ccc1OS(=O)(=O)c1ccccc1", "inhibition": "1.7%"},
      {"smiles": "c1ccc(Nc2nc(N3CCOCC3)c3ccccc3n2)cc1", "inhibition": "22%"},
      {"smiles": "COc1ccc(C2=Nc3cc(C)ccc3OC2)cc1", "inhibition": "66.7% (active)"},
      {"smiles": "O=C(NC(Nc1nc2ccc([N+](=O)[O-])cc2s1)(C(F)(F)F)C(F)(F)F)c1ccccc1", "inhibition": "92.4% (active)"},
      {"smiles": "CCOCCCNCc1ccc(OCc2ccc(F)cc2)c(OC)c1", "inhibition": "5.2%"},
      {"smiles": "Cc1csc(=Nc2ccccc2)n1CCO", "inhibition": "5.8%"},
      {"smiles": "CCOc1ccccc1NC(=O)c1cccnc1", "inhibition": "6%"},
      {"smiles": "O=c1oc2ccccc2cc1-c1cn(-c2ccccc2)c(=S)[nH]1", "inhibition": "108% (active)"},
      {"smiles": "Cc1cc(=O)[nH]c(N/N=C/c2c(C)nn(-c3ccccc3Cl)c2Cl)n1", "inhibition": "7.1%"},
      {"smiles": "CCOc1ccc(Nc2nc(Cl)nc(N3CCN(c4ccc(OC)cc4)CC3)n2)cc1", "inhibition": "-0.7%"},
      {"smiles": "CCN(CCCNC(=O)CSc1cc(=O)n(C)c2cc(Cl)ccc12)Cc1ccccc1", "inhibition": "5.2%"},
      {"smiles": "Cc1cc(C(=O)NNC(=O)c2cccc(S(=O)(=O)N3CCOCC3)c2)c2ccccc2n1", "inhibition": "10%"},
      {"smiles": "CC(C)(CNC(=O)c1ccc(Cl)c(S(=O)(=O)N2CCc3ccccc3C2)c1)N1CCOCC1", "inhibition": "49.5% (active)"},
      {"smiles": "COc1ccc(Nc2ncc(F)c(N3CCOCC3)n2)cc1", "inhibition": "50.7% (active)"},
      {"smiles": "O=S(=O)(Nc1ccccn1)c1ccc(Oc2ccccc2)cc1", "inhibition": "-1.5%"},
      {"smiles": "NC(=O)Cc1nc2scc(-c3ccc(Cl)cc3)c2c(=O)[nH]1", "inhibition": "16%"},
      {"smiles": "O=C(O)CCC(=O)Nc1nc2ccc([N+](=O)[O-])cc2s1", "inhibition": "13.9%"},
      {"smiles": "O=C(CC(O)(C(F)(F)F)C(F)(F)F)Nc1ccc(Cl)c(Cl)c1", "inhibition": "65.1% (active)"},
      {"smiles": "COc1ccc(OC)c(N=Cc2c(O)[nH]c3ccccc23)c1", "inhibition": "22.7%"},
      {"smiles": "O=C(Nc1ccc2c(c1)OCCO2)c1ccncc1", "inhibition": "-8.8%"},
      {"smiles": "Oc1c(Cl)cc(Cl)c(Cl)c1Cc1c(O)c(Cl)cc(Cl)c1Cl", "inhibition": "43.6% (active)"},
      {"smiles": "O=c1[nH]oc(O)c1-c1ncc(C(F)(F)F)cc1Cl", "inhibition": "-6.5%"},
      {"smiles": "Cn1c(N)c(C(=O)COC(=O)/C=C/c2ccc(OC(F)F)cc2)c(=O)n(C)c1=O", "inhibition": "26.3%"},
      {"smiles": "Cn1ccc(=NC=C(C#N)C#N)c2ccccc21", "inhibition": "1.3%"},
      {"smiles": "C/C(CC(=O)Nc1cccc(C(F)(F)F)c1)=N\\NC(=O)C(=O)NCC(C)C", "inhibition": "0.3%"},
      {"smiles": "COc1ccc(/C(=N\\O)c2nccc3cc(OC)c(OC)cc23)cc1OC", "inhibition": "-1.8%"},
      {"smiles": "O=C1CCCN1CCCNc1ncnc2c1[nH]c1ccccc12", "inhibition": "-56.6%"},
      {"smiles": "CC(OC(=O)c1ccc2ccccc2n1)C(=O)c1ccccc1", "note": "(stereo not given)", "inhibition": "-6.4%"},
      {"smiles": "c1ccc(Cc2cc[n+](Cc3ccccc3)cc2)cc1", "inhibition": "10.2%"},
      {"smiles": "Cc1ccccc1NC(=O)CN1C(=O)N/C(=C\\c2cccn2-c2cccc(C(=O)O)c2)C1=O", "inhibition": "6%"},
      {"smiles": "Cc1ccc(Nc2nnc(SCc3ccccc3)s2)cc1", "inhibition": "-15.7%"},
      {"smiles": "COc1ccc2oc(-c3cccc(NC(=O)CSc4ccc(Cl)cc4)c3)nc2c1", "inhibition": "-4.6%"},
      {"smiles": "O=C(Nc1ccn(Cc2ccc(F)cc2)n1)c1ccncc1", "inhibition": "22.9%"},
      {"smiles": "COc1cccc(NC(=O)Cn2c3ccccc3c3nc4n(c(=O)c32)CCS4)c1", "inhibition": "12.7%"},
      {"smiles": "c1ccc(Nc2nc(-c3ccncc3)cs2)nc1", "inhibition": "9.9%"},
      {"smiles": "O=C(N/N=C/c1ccc([N+](=O)[O-])o1)c1cn(-c2ccccc2)nc1-c1ccc(F)cc1", "inhibition": "25%"},
      {"smiles": "CNC(=O)CN1C(=O)c2ccccc2S1(=O)=O", "inhibition": "10.2%"},
      {"smiles": "Cn1nnnc1SCC(=O)Nc1nc2ccccc2s1", "inhibition": "-2.9%"},
      {"smiles": "COC(=O)CC1=NN(c2ccccc2)C(=O)C1", "inhibition": "3.8%"},
      {"smiles": "O=C(CCc1ccccc1)Nc1cccc(-c2nnc(-c3ccco3)o2)c1", "inhibition": "15.5%"},
      {"smiles": "O=C1CCCC(O)=C1N=Nc1ccc2ncsc2c1", "inhibition": "-0.2%"},
      {"smiles": "C=CC[n+]1c(-c2ccc(C)cc2)csc1NNC(=O)Nc1ccccc1", "inhibition": "46.3% (active)"},
      {"smiles": "CN1CCN(c2ccc(NC(=O)c3ccc4c(c3)OCCO4)cc2Cl)CC1", "inhibition": "-19.1%"},
      {"smiles": "COc1ccccc1Oc1ccc(S(=O)(=O)Nc2cccnc2)cc1", "inhibition": "48.9% (active)"},
      {"smiles": "O=c1cc(CSc2ccc(Cl)cc2)nc(N2CCOCC2)[nH]1", "inhibition": "-7.4%"},
      {"smiles": "Cc1ccc2c(=O)oc(N(C)C)nc2c1", "inhibition": "-6.4%"},
      {"smiles": "Cc1nc(CNS(=O)(=O)c2cccnc2)cs1", "inhibition": "5.7%"},
      {"smiles": "COc1ccc(/C=C/C(=O)c2ccc(NS(=O)(=O)c3ccc(C)cc3)cc2)cc1O", "inhibition": "-5.1%"},
      {"smiles": "OC(COc1ccc(CN2CCSCC2)cc1)CN1CCCCC1", "note": "(stereo not given)", "inhibition": "4.3%"},
      {"smiles": "Cc1ccc(Oc2ccc(N)cc2)cc1", "inhibition": "0.4%"},
      {"smiles": "CCCOC(=O)c1[nH]c2c(c1C)C(=O)CC(c1cccs1)C2", "note": "(stereo not given)", "inhibition": "3.8%"},
      {"smiles": "O=S(=O)(NC1CC1)c1ccc2c3c(cccc13)CC2", "inhibition": "11.9%"},
      {"smiles": "Cn1c(-c2ccc(C(=O)c3ccccc3)s2)nc2ccccc21", "inhibition": "49.1% (active)"},
      {"smiles": "O=C(/C=C/c1ccccc1[N+](=O)[O-])OC1CCCCC1=O", "note": "(stereo not given)", "inhibition": "4.5%"},
      {"smiles": "CN(C)CCNC(CC(=O)Nc1ccc(Cl)c(Cl)c1)C(=O)O", "note": "(stereo not given)", "inhibition": "5.8%"},
      {"smiles": "OCCNCc1cccc(OCc2ccccc2Cl)c1", "inhibition": "-9.4%"},
      {"smiles": "COc1cc(C(=O)NCc2ccc(-n3cccc3)cc2)cc(OC)c1OC", "inhibition": "6.8%"},
      {"smiles": "Cn1c(SCC(=O)Nc2ccc(Br)cc2F)nnc1-c1ccco1", "inhibition": "7.9%"},
      {"smiles": "Cc1ccc(-c2cc(C(=O)N/N=C/C=C/c3ccco3)c3ccccc3n2)cc1C", "inhibition": "46.8% (active)"},
      {"smiles": "CN(/C(=N/S(=O)(=O)c1cccs1)c1ccccc1)c1ccc(O)cc1", "inhibition": "-3.2%"},
      {"smiles": "COC(=O)Cn1cc(/C=C/[N+](=O)[O-])c2ccccc21", "inhibition": "-0.7%"},
      {"smiles": "O=C1NC(Nc2nc3ccccc3s2)(C(F)(F)F)C(=O)N1C1CCCCC1", "note": "(stereo not given)", "inhibition": "48.9% (active)"},
      {"smiles": "O=C(Nc1nc2ccccc2s1)c1ccc2c(c1)OCO2", "inhibition": "61.3% (active)"},
      {"smiles": "COCC(C)NC(=O)CSc1nc2nn(-c3ccccc3)c(=O)c-2c2n1CCCCC2", "note": "(stereo not given)", "inhibition": "2.7%"},
      {"smiles": "O=C(Nc1cccnc1)c1noc2c1CCCCC2", "inhibition": "43.9% (active)"},
      {"smiles": "CCOC(=O)CNc1nc2ccccc2n2c(C)nnc12", "inhibition": "24.4%"},
      {"smiles": "O=C(OCC(=O)c1cccs1)c1ccc([N+](=O)[O-])o1", "inhibition": "0.6%"},
      {"smiles": "CCNC(=S)NNC(=O)c1ccc2ncccc2c1", "inhibition": "7.8%"},
      {"smiles": "N#Cc1nc(COc2ccc(-c3ccccc3)cc2)oc1NCc1cccnc1", "inhibition": "45.2% (active)"},
      {"smiles": "Brc1ccc2nc(N3CCCC3)sc2c1", "inhibition": "30.3%"},
      {"smiles": "CC(C)CNC(=O)C(=O)NCc1ccccc1", "inhibition": "-0.6%"},
      {"smiles": "c1ccc(-c2noc(-c3cccs3)n2)nc1", "inhibition": "43.8% (active)"},
      {"smiles": "COc1ccc(Cn2c(=O)sc3ccccc32)cc1OC", "inhibition": "51.6% (active)"},
      {"smiles": "CN(c1ccccc1)c1nc(N)c([N+](=O)[O-])c(NCc2ccco2)n1", "inhibition": "-0.4%"},
      {"smiles": "O=C(NCCOc1ccccc1)c1ccccc1", "inhibition": "20.1%"},
      {"smiles": "COc1ccc2oc(C)c(NC(C)=O)c2c1", "inhibition": "4.1%"},
      {"smiles": "CC(C)c1nc(-c2ccccn2)no1", "inhibition": "-0.3%"},
      {"smiles": "O=C(O)c1ccc(N/N=C/c2cn(-c3ccccc3)nc2-c2cccs2)cc1", "inhibition": "1%"},
      {"smiles": "CCOC(=O)/C(=N\\Nc1ccccc1Cl)N(C)C1CCS(=O)(=O)C1", "note": "(stereo not given)", "inhibition": "5.4%"},
      {"smiles": "CCOc1cccc(/C=N/N2C(=O)CSC2=S)c1O", "inhibition": "2.5%"},
      {"smiles": "c1ccc(C2CNCc3c2ccc2ccccc32)cc1", "note": "(stereo not given)", "inhibition": "3.3%"},
      {"smiles": "Cn1c(CN2CCOCC2)nc2cc(NC(=O)c3ccc(Cl)cc3)ccc21", "inhibition": "66.2% (active)"},
      {"smiles": "CCOc1ccc(NS(=O)(=O)c2ccc(C)c(C(N)=O)c2)cc1", "inhibition": "20.3%"},
      {"smiles": "CCN1/C(=C\\c2ccc3ccccc3[n+]2CC)Sc2cc(C)ccc21", "inhibition": "84.8% (active)"},
      {"smiles": "CN(C)S(=O)(=O)c1ccc(NC(=O)COC(=O)c2n[nH]c3ccccc23)cc1", "inhibition": "49.3% (active)"},
      {"smiles": "COc1ccc(C(=O)Nc2ccccc2C(=O)N/N=C/c2ccccc2OC)cc1", "inhibition": "1.8%"},
      {"smiles": "COc1ccc(-n2ncc3c(N4CCCc5ccccc54)ncnc32)cc1", "inhibition": "30.9%"},
      {"smiles": "O=C(Nc1cccc(S(=O)(=O)Nc2ccc(Cl)cc2)c1)c1ccc2c(c1)OCCO2", "inhibition": "44.7% (active)"}
    ]}
  ]
}
